The record followed here is PubChem BioAssay (NCATS).

Test [1] can be described thus: Quantitative High-Throughput drug screen in 47 multiple myeloma cell lines against the NCATS MIPE library collection: MOLP8_DSMZ cell viability assay (AID 1918977). Also: nearly all actives have a fitted effect of over 45% in size. A digest of the protocol:
(§1)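 Plated at 500 cells per well, myeloma lines received MIPE 4.0 compounds by pin tool. Following 48 h culture at 37 °C, CellTiter-Glo luminescence gave viability relative to DMSO and media-only controls.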

Test [2] is described as follows: Quantitative High-Throughput drug screen in 47 multiple myeloma cell lines against the NCATS MIPE library collection: NCIH929_DSMZ cell viability assay (AID 1918978). Also: nearly all actives have a fitted effect of over 35% in size. The method, boiled down:
as §1

Test [3] is described as follows: Quantitative High-Throughput drug screen in 47 multiple myeloma cell lines against the NCATS MIPE library collection: OCIMY1_PLB cell viability assay (AID 1918979). Also: nearly all actives have a fitted effect of over 35% in size. As to viability: series mostly up to about 46 µM. The method, boiled down: as §1
Test [4] can be described thus: Quantitative High-Throughput drug screen in 47 multiple myeloma cell lines against the NCATS MIPE library collection: MM1R_ATCC cell viability assay (AID 1918981). Also: nearly all actives have a fitted effect of over 35% in size. The method, boiled down: as §1
Test [5] can be described thus: Quantitative High-Throughput drug screen in 47 multiple myeloma cell lines against the NCATS MIPE library collection: KMS28PE_JCRB cell viability assay (AID 1918983). Also: nearly all actives have a fitted effect of over 35% in size. A digest of the protocol: as §1
Test [6] can be described thus: Quantitative High-Throughput drug screen in 47 multiple myeloma cell lines against the NCATS MIPE library collection: L363_DSMZ cell viability assay (AID 1918984). Also: nearly all actives have a fitted effect of over 40% in size. A digest of the protocol:
as §1

Test [7] is described as follows: Quantitative High-Throughput drug screen in 47 multiple myeloma cell lines against the NCATS MIPE library collection: MM1S_ATCC cell viability assay (AID 1918980). Also: nearly all actives have a fitted effect of over 45% in size. The method, boiled down:
as §1

Test [8] is described as follows: Quantitative High-Throughput drug screen in 47 multiple myeloma cell lines against the NCATS MIPE library collection: MMM1_PLB cell viability assay (AID 1918976). Also: nearly all actives have a fitted effect of over 35% in size. A digest of the protocol: as §1
Test [9] can be described thus: Quantitative High-Throughput drug screen in 47 multiple myeloma cell lines against the NCATS MIPE library collection: KMS26_JCRB cell viability assay (AID 1918975). Also: nearly all actives have a fitted effect of over 45% in size. A digest of the protocol:
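Luminescent ATP measurement with CellTiter-Glo gives viability, scaled between DMSO-only wells (100%) and media-only wells (0%). Cells, 500 per well, faced library compounds for 48 hours at 37C.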

A short description of test [10]: Quantitative High-Throughput drug screen in 47 multiple myeloma cell lines against the NCATS MIPE library collection: LP1_DSMZ cell viability assay (AID 1918982). Also: nearly all actives have a fitted effect of over 35% in size. A digest of the protocol: as §1

Results filed as inconclusive are left out. Unmarked numbers belong to inactive results. Activity calls are given as the source filed them. Calls follow the shape of the dose curve; as a rule, active = well fitted curve in the direction sought with a large enough effect; inconclusive = small, poorly fitted or top-dose-only effect, or another doubt; inactive = no such curve, though single readings can be large; an effect the other way counts as inactive or inconclusive.
Potency is read from the fitted curve at half-maximal effect.

Regarding `CCCCCCCCCC(=O)N[C@@H](Cc1c[nH]c2ccccc12)C(=O)N[C@H](CC(N)=O)C(=O)N[C@@H](CC(=O)O)C(=O)N[C@@H]1C(=O)NCC(=O)N[C@@H](CCCN)C(=O)N[C@@H](CC(=O)O)C(=O)N[C@H](C)C(=O)N[C@@H](CC(=O)O)C(=O)NCC(=O)N[C@H](CO)C(=O)N[C@@H]([C@@H](C)CC(=O)O)C(=O)N[C@@H](CC(=O)c2ccccc2N)C(=O)O[C@@H]1C`, the Potency result in [1], in test [2], in test [3], in [4], in test [5] and in test [6] was “inactive” in each case.

For `Cn1cncc1[C@@](N)(c1ccc(Cl)cc1)c1ccc2c(c1)c(-c1cccc(Cl)c1)cc(=O)n2C`, the Potency in [1] is 7.43 µM (active); in test [2], 5.26 µM (active); in [7], 6.62 µM (active); in test [4], 23.5 µM (active); in test [5], 8.33 µM (active).

On to `CCNC(=O)Nc1ccc2ncc(Nc3ccc(C)cc3)nc2n1`, for which the Potency in [8] is 14.8 µM (active); in test [2], 7.43 µM (active); in test [4], 18.7 µM (active). Also, the Potency entry in test [5] is “inactive”.

Consider `C[C@@H]1CN(CC(=O)Nc2ccc3c(c2)Cc2cccc(-c4cc(=O)cc(N5CCOCC5)o4)c2S3)C[C@H](C)O1`, for which the Potency in test [9] was 20.9 µM (active); in test [2], 5.9 µM (active); in test [7], 18.7 µM (active); in test [5], 9.35 µM (active); in [6], 14.8 µM (active).

Turning to `Cc1cc(Nc2cc(CN3CCOCC3)c3nc(C)c(Cc4ccc(Cl)cc4F)n3n2)n[nH]1`, the Potency in [8] is 14.8 µM (active); in test [1], 20.9 µM (active); in test [2], 26.4 µM (active); in test [7] it was 20.9 µM (active); in [4], 18.7 µM (active).

`COc1ccc2c(OCc3nnc4ccc(-c5ccccc5)nn34)ccnc2c1`: the Potency entry in test [8], in [2], in test [3], in test [7], in [10] and in [5] was “inactive” in each case.

With `COc1c(N2C[C@@H]3CCCN[C@H]3C2)c(F)cc2c(=O)c(C(=O)O)cn(C3CC3)c12`, the Potency entry in test [8], in test [2] and in [5] was “inactive” in each case.

Turning to `CC(C)(C)c1cc(NC(=O)Nc2ccc(-c3cn4c(n3)sc3cc(OCCN5CCOCC5)ccc34)cc2)no1`, in test [9], the Potency was 18.7 µM (active). The Potency result in test [2], in test [7] and in test [6] was “inactive” in each case.

Regarding `Cc1ccc(CN2CCNCC2)cc1NC(=O)CNc1ccc(F)c(F)c1`, the Potency is 16.6 µM (active) in [8], 2.64 µM (active) in test [7], 26.4 µM (active) in test [4] and 20.9 µM (active) in test [5]. The Potency entry in test [2] and in test [3] was “inactive” each time.

With `CC(C)(C)NC(=O)[C@H]1CN(Cc2cccnc2)CCN1C[C@@H](O)C[C@@H](Cc1ccccc1)C(=O)N[C@H]1c2ccccc2C[C@H]1O`, the figures for the Potency in test [9] and in test [4] were 20.9 µM (active) and 26.4 µM (active), respectively.

`C=CC(=O)Nc1cccc(Oc2nc(Nc3ccc(N4CCN(C)CC4)cc3OC)ncc2Cl)c1`: the Potency was 26.4 µM (active) in [9], 20.9 µM (active) in test [3] and 20.9 µM (active) in test [10].

For the molecule `CCCCN1CCC(CNC(=O)c2c3n(c4ccccc24)CCCO3)CC1`, the Potency in [8] was 5.26 µM (active); in test [2] it was 4.69 µM (active); in test [7], 3.72 µM (active); in test [5], 23.5 µM (active).

In the case of `O=C(O)CO.[NH2-].[NH2-].[Pt+2]`, the Potency entry in test [9], in [5] and in test [6] was “inactive” in each case.

For `C[C@]1(CO)CN(c2cc(C(=O)Nc3ccc4c(c3)-c3c(c(C(N)=O)nn3-c3ccc(F)cc3)CC4)c(Cl)cn2)C[C@@]1(C)CO`, the Potency in test [8] is 14.8 µM (active); in [2], 9.35 µM (active); in test [7] it was 14.8 µM (active); in test [4], 8.33 µM (active).

For `NCC(=O)Nc1ccc(-n2nc(C(F)(F)F)cc2-c2ccc3c(ccc4ccccc43)c2)cc1`, the Potency in test [8] is 23.5 µM (active); in test [2], 16.6 µM (active); in [10], 23.5 µM (active); in test [5], 29.6 µM (active).

Turning to `CC(C)Nc1cc(C(F)(F)F)cc2nc(NC(=O)c3cccnc3)nn12`, the Potency entry in test [1], in test [2], in test [3], in [10], in test [5] and in test [6] was “inactive” each time.

On to `CC(=O)SC[C@@H](C)C(=O)N1CCC[C@H]1C(=O)N[C@@H](Cc1ccccc1)C(=O)O`, for which the Potency result in test [1], in [2], in [3], in [4] and in [10] was “inactive” throughout.

For `CCCNC(=O)Nc1ccc(Oc2ncnc3cc(OC)c(OC)cc23)cc1Cl`, the Potency in test [8] is 1.66 µM (active); in test [7], 20.9 µM (active). In addition, the Potency entry in test [1], in test [2], in [4], in test [10], in test [5] and in test [6] was “inactive” in each case.

For the molecule `Cc1nc2ccc(CN(C)c3ccc(C(=O)N[C@@H](CCC(=O)O)C(=O)O)s3)cc2c(=O)[nH]1`, the Potency in [9] was 9.35 µM (active); in test [7], 20.9 µM (active); in [6], 1.48 µM (active). The Potency entry in test [3], in test [10] and in test [5] was “inactive” throughout.

As for `COc1ccc(CC2c3cc(OC)c(OC)cc3CC[N+]2(C)CCC(=O)OCCCCCOC(=O)CC[N+]2(C)CCc3cc(OC)c(OC)cc3C2Cc2ccc(OC)c(OC)c2)cc1OC` (stereo unspecified), the viability (% of DMSO) in test [9] is 102% [at 5.15 µM]. Also, in test [5], the viability, % of DMSO control was 105% [at 5.15 µM].

In the case of `CCCn1c(=O)c2[nH]c(-c3cnn(Cc4cccc(C(F)(F)F)c4)c3)nc2n(CC)c1=O`, the Potency in test [8] was 13.2 µM (active); in test [1] it was 5.9 µM (active); in test [7] it was 16.6 µM (active); in test [10], 10.5 µM (active). The Potency entry in [2], in test [3] and in test [5] was “inactive” throughout.

Turning to `Cc1ccc(C(=O)Nc2cccc(C(F)(F)F)c2)cc1-c1ccc2nc(NCCN3CCOCC3)ncc2c1`, the Potency in [8] is 14.8 µM (active); in test [1] it was 3.32 µM (active); in test [2] it was 5.26 µM (active); in test [3], 18.7 µM (active); in [7] it was 16.6 µM (active); in test [4] it was 14.8 µM (active). The Potency in test [10] was 18.7 µM (active); in test [5], 14.8 µM (active); in [6] it was 1.05 µM (active).

Turning to `O=C(NCCS(=O)(=O)c1ccc(C(F)(F)F)cn1)c1ccc(Cl)cc1`, the Potency entry in test [8], in test [1], in test [2], in [3], in [7] and in test [5] was “inactive” in each case. Further, the Potency entry in test [6] was “inactive”.

For `CC=C1NC(=O)[C@H]2CSSCCC=C[C@H](CC(=O)N[C@H](C(C)C)C(=O)N2)OC(=O)[C@H](C(C)C)NC1=O`, the Potency in [8] is 0.935 µM (active); in [1], 0.0132 µM (active); in [2], 0.0526 µM (active); in test [7], 0.0332 µM (active); in [4], 0.0166 µM (active); in test [5], 0.0209 µM (active). Further, in [6], the Potency is 0.0066 µM (active).
